Experimental data from PubChem BioAssay AID2314 (National Center for Advancing Translational Sciences (NCATS), 2010).
The campaign covered roughly 300,000 compounds. About 37,000 (12%) were called active. Rule as the data show it: active = max response mostly above about 13% (no sharp cut-off); inactive = mostly below about 14%. This excerpt belongs to a sample that is enriched for actives.

assay: Cycloheximide Counterscreen for Small Molecule Inhibitors of Shiga Toxin; conditions: cell reporter, cycloheximide protein synthesis inhibition counterscreen; stronger effect = higher value; also: read at 38.3 µM for the half of the compounds with a filed dose; 0% is about no effect

Structure (SMILES) | max response
CS(=O)(=O)C1=NN2C(=N)/C(=C\c3ccc(OCCOc4ccccc4)cc3)C(=O)N=C2S1 | 8.57% (inactive)
CC(=NC1CCN(Cc2ccccc2)CC1)c1c(O)[nH]c(=O)[nH]c1=O | -1.74% (inactive)
O=C(Nc1nnc(-c2ccccc2F)s1)c1ccccc1F | 17.9% (active)
O=C(c1ccc(CS(=O)(=O)c2ccccc2)o1)N1CCN(c2ccccc2)CC1 | -5.15% (inactive)
O=C(COc1ccc(Cl)cc1)NCc1nnc(SCC(=O)NCC2CCCO2)o1 (stereo unspecified) | 1.5% (inactive)
CCOc1cc(/C=N/NC(=O)c2cc(-c3ccccc3)nc3ccccc23)ccc1O | 17.7% (active)
O=C(CSc1nnc2n1CCCN2)c1ccccc1 | 38.3% (active)
COc1ccc(-c2cc(C(=O)NC(Cc3c[nH]c4ccccc34)C(=O)O)c(C)o2)cc1OC (stereo unspecified) | 32.9% (active)
CCc1c(C)nc2cc(-c3cccs3)[nH]n2c1=O | 29.6% (active)
O=C(O)CCCN1C(=O)c2ccccc2Sc2ncccc21 | -1.01% (inactive)
Cc1ccc(NC(=O)Cn2c(=O)n(CCC(=O)NC3CCN(Cc4ccccc4)CC3)c(=O)c3ccccc32)cc1 | -1.8% (inactive)
Cc1sc2ncn(CC(=O)NCCCC(=O)NCc3ccc(F)cc3)c(=O)c2c1C | -1.09% (inactive)
Cc1cc(OC(C)C(=O)NC2CC(C)(C)NC(C)(C)C2)c2c(C)cc(=O)oc2c1 (stereo unspecified) | 2.41% (inactive)
CC(=O)Nc1ccc(S(=O)(=O)N2CCC(C(=O)N[C@@H](Cc3ccccc3)C(=O)O)CC2)cc1 | 10.8% (inactive)
COc1ccccc1NC(=O)CCC(=O)OC(C)C(=O)c1ccccc1 (stereo unspecified) | -2.18% (inactive)
O=C(Nc1ccc(N2CCOCC2)nc1)c1c(F)cccc1F | 47.6% (active)
COC(=O)[C@@H]1CC[C@H](C)[C@@H](c2ccc(C)cc2)N1C(=O)c1ccc(/C=N/O[C@H](C)c2cn([C@@H]3COC[C@H]3O)nn2)cc1 | -2.13% (inactive)
S=c1[nH]nc(Nc2ccccc2)s1 | 1.07% (inactive)
COc1ccc(NC(=O)C(C)SCc2ccccc2)cc1 (stereo unspecified) | 23% (inactive)
COc1ccccc1NC(=O)c1ccc(N2CC3CC(C2)c2cccc(=O)n2C3)c(NC(=O)c2cccnc2)c1 (stereo unspecified) | -5.5% (inactive)
COc1ccccc1C(=O)N(C1=NC(C)CS1)c1ccc(Cl)cc1 (stereo unspecified) | -1.66% (inactive)
Cc1csc(Nc2ccc(Cl)cc2)[n+]1-c1ccc(Cl)cc1 | 8.25% (inactive)
O=C(NCCc1ccccn1)c1cc(-c2ccc(Cl)cc2)nc2ccccc12 | -4.89% (inactive)

Structure (SMILES) | max response
O=[N+]([O-])c1cc([N+](=O)[O-])c(Oc2cc(F)cc(F)c2F)cc1NN1CCCCC1 | 0.495% (inactive)
COCCCN1C(=O)c2ccc(C(=O)Nc3ccc(OC)cc3OC)cc2C1=O | 0.803% (inactive)
Cc1ccc(N2C(=O)C3C4C=CC(CC4)C3C2=O)cc1Br (stereo unspecified) | 0.748% (inactive)
CC(=O)c1cc(C#N)c(N2CC(C)OC(C)C2)nc1C (stereo unspecified) | -2.5% (inactive)
CC(C)(C)OC(=O)NCCCCCC(=O)N/N=C/c1coc2ccccc2c1=O | 37.7% (active)
COCCNC(=O)C(c1ccc(C)cc1)N(C(=O)CCC(=O)Nc1ccccn1)c1cccc(C)c1 (stereo unspecified) | -1.18% (inactive)
CC(C)c1ccc(N2CCN(C(=O)c3ccccc3NC(=O)/C=C(\C(=O)O)c3ccccc3)CC2)cc1 | 24.6% (inactive)
CCNC(=O)Nc1ccc(S(=O)(=O)Nc2cnc(C)nc2C)cc1 | -7.45% (inactive)
CCOC(=O)N1CCC(NC(=O)c2cnn3ccccc23)CC1 | -4.51% (inactive)
COc1ccc(/C=C2/S/C(=N/N=C3\CC4CCC3(C)C4(C)C)NC2=O)cc1 (stereo unspecified) | 8.52% (inactive)
Cc1cccc(-n2ncc(Cl)c(Cl)c2=O)c1 | -10% (inactive)
Cc1ccc(S(=O)(=O)NCc2cn3ccsc3n2)c(C)c1 | 2.86% (inactive)
CN(C)c1ccc(CNC2C3CC4CC(C3)CC2C4)cc1 (stereo unspecified) | -2.32% (inactive)
CN1CCN(NC(=O)c2ccc(S(=O)(=O)N3CCCCCC3)cc2)CC1 | -2.75% (inactive)
COc1ccccc1-c1nnc(NC(=O)c2ccc3ncsc3c2)o1 | 66.2% (active)
CC(=O)c1cc(C#N)c(N2CCCCC2)nc1C | 2.13% (inactive)
O=C(COC(=O)c1ccc(N2CCCC2=O)cc1)c1ccc(OC(F)F)cc1 | 2.45% (inactive)
Cc1cc(NC(=O)CCC2COc3ccccc3O2)no1 (stereo unspecified) | 14.1% (active)
Cc1cccc(NS(=O)(=O)c2ccc(C)c(C(N)=O)c2)c1 | -1.67% (inactive)
CCn1c(SCC(=O)c2ccc3ccccc3c2)nnc1-c1cccs1 | -2.54% (inactive)
Cc1cccc(NC(=O)Nc2ccc(OCc3ccccc3)cc2)n1 | -4.06% (inactive)
Cc1c(C(=O)NCCN(C)C)oc2ccc(S(=O)(=O)N3CCCC3)cc12 | 2.66% (inactive)
Cc1ccccc1OCC(=O)NCC(=O)OCC(=O)c1ccc2ccccc2c1 | 1.31% (inactive)
